tim23-1 inh – growth inhibitors of tim23-1 mutant yeast, primary screen, luminescence, uHTS. S. cerevisiae tim23-1 growth, BacTiter-Glo luminescence, 24 h. inhibition, % at 20 µM. actives 1.3% (n = 330,000);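 active = growth inhibition of the mutant yeast at or above 50%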;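 note: temperature-sensitive mutant grown at 25 °C; plate controls were DMSO-treated mutant yeast for no effect and medium wells lacking yeast for full effect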
tim10-1 inh – growth inhibitors of tim10-1 mutant yeast, primary screen, luminescence, uHTS; S. cerevisiae tim10-1 ts strain growth, BacTiter-Glo, 24 h; inhibition, % at 20 µM; actives 2.2% (n = 330,000);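 active = inhibition of at least 40%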;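 note: mutant grown at 25 °C; 0% = DMSO wells with yeast and 100% = wells holding no yeast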
TIM10 inh – growth inhibitors of isogenic TIM10 control yeast, primary screen, counter-screen for tim10-1 yeast inhibitor project, luminescence, uHTS; S. cerevisiae TIM10 strain growth, BacTiter-Glo luminescence, 24 h; inhibition, % at 10 µM; actives 1.4% (n = 330,000); AID 463195, 2010;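 active = inhibition of 40% or more at the single tested concentration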;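 note: wild-type TIM10 isogenic control strain grown at permissive 25 °C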
NALP1 inh – NALP1 inflammasome inhibitors in reconstituted yeast, colorimetric, S. cerevisiae, triplicate retest; S. cerevisiae NALP1/ASC/caspase-1 growth, X-gal OD620, 72 h; inhibition, % at 10 µM; actives 0.61% (n = 280,000); AID 2071, 2009; in the data active = inhibition mostly above about 24%, no sharp cut-off; inactive = mostly below about 32%
V-ATPase pH – regulators of yeast V-ATPase proton pumping, primary screen, pHLuorin cytosolic pH fluorescence; AID 504577, 2011; response, % at 10 µM; actives 0.37% (n = 350,000); S. cerevisiae; in the data active = response mostly above about 7.3%, no sharp cut-off; inactive = mostly below about 5.4%; note: actives read high
NLRP3 yeast inh – NALP3 inflammasome inhibitors in reconstituted yeast, primary screen, luminescence, uHTS; actives 0.39% (n = 330,000); AID 2825, 2010; inhibition, % at 10 µM; Yeast reconstituted NLRP3/ASC/caspase-1, beta-gal luminescence, 24 h;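 active = inhibition of 50% or more; inactive = inhibition below 50%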;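 note: plate controls were induced DMSO wells for no effect and uninduced yeast grown without galactose for full effect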
tim23-1 conf – tim23-1 mutant yeast growth inhibitors, confirmation, luminescence, single concentration | shares compounds with tim23-1 inh | S. cerevisiae tim23-1 growth, BacTiter-Glo luminescence, 24 h | inhibition, % at 20 µM | actives 83% (n = 4,400) | AID 463218, 2010;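 active = inhibition above about 39% in either of two replicate wells at 20 µM, limit read from the data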;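 note: temperature-sensitive tim23-1 mutant grown at 25 °C; 0% = DMSO wells with yeast and 100% = medium wells without yeast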
* = called active by the depositor; x = no result shown. Compounds with a hit are over-represented: about 4.2% of the library has one in this group of screens.

SMILES | tim23-1 inh | tim10-1 inh | TIM10 inh | NALP1 inh | V-ATPase pH | NLRP3 yeast inh | tim23-1 conf
COc1ccc(C(=O)Nc2ccnn2C2CCN(C(=O)c3cnsn3)CC2)cc1 | 2.0 | -10.8 | 4.5 | -18.8 | -1.3 | 12.6 | x
O=C1/C(=C/c2cccs2)COc2ccccc21 | 58.4* | 27.8 | 33.3 | 36.6 | -3.6 | -2.4 | 57.6*
O=C(Cn1ncc2c1-c1ccccc1OC2)Nc1nc2ccccc2s1 | 61.7* | 12.3 | 26.6 | 12.0 | -3.4 | 11.2 | 56.6*
O=P(O)(C(O)c1ccccc1)C(O)c1ccccc1 (stereo not drawn) | 8.2 | 8.0 | 0.5 | x | 2.0 | 9.3 | x
CS(=O)(=O)N(CC(=O)N1CCCCCC1)c1cccc(F)c1 | 4.7 | 2.8 | -3.3 | 9.6 | 2.4 | 9.4 | x
Fc1ccc(C2=Nn3c(nnc3-c3n[nH]c4c3CCC4)SC2)cc1 | 7.0 | -7.3 | 2.6 | -12.4 | -3.1 | -0.8 | x
O=C(CCl)N1c2ccccc2SCC1c1ccccc1 (stereo not drawn) | 53.6* | 0.5 | 28.5 | 13.8 | -1.1 | 8.6 | 51.2*
Cc1csc2nc(O)c(C(=O)NCCCc3ccccc3)c(=O)n12 | 72.7* | 26.5 | 25.0 | x | 1.0 | 44.9 | 53.3*
COc1ccccc1NC(=O)CN1C(=O)NC2(CCCc3ccccc32)C1=O (stereo not drawn) | 23.8 | 15.5 | 3.5 | x | -4.2 | 2.5 | x
CCCCCCSC1=C(C#N)C(c2ccccc2)CC(=O)N1 (stereo not drawn) | 50.8* | 27.5 | 28.7 | -12.3 | 4.3 | 17.0 | 45.8*
COc1ccc(-c2csc(COC(=O)C(C)(C)C)n2)cc1 | 7.3 | 17.7 | -11.5 | -2.9 | -2.9 | 19.6 | x
CCN1C(=O)C(O)(CC(=O)/C=C/C=C/c2ccccc2)c2ccccc21 (stereo not drawn) | 28.3 | 34.5 | 22.9 | 9.5 | 2.8 | 7.0 | x
Cc1cccc2c1N(CCCOc1ccccc1)C(=O)C2=O | 58.5* | 22.6 | 26.3 | 1.1 | 1.2 | 4.7 | 55.8*
O=C(O)c1ccc(NC(=O)C2(c3ccccc3)CCCC2)cc1 | 3.6 | 3.4 | -15.7 | 7.1 | 0.8 | 11.1 | x
CC(=O)OC1(C(C)=O)CCC2C3CC(Cl)C4=CC(=O)CCC4(C)C3CCC21C (stereo not drawn) | x | x | x | x | -3.9 | x | x
CC1(C)CC(=O)C(N=Nc2ccc(C(F)(F)F)cc2[N+](=O)[O-])=C(O)C1 | 78.2* | 4.8 | 4.3 | 24.8 | 7.8 | 3.9 | 77.6*
O=C(COC(=O)CN1C(=O)c2ccccc2C1=O)Nc1cccc(F)c1 | 10.5 | 3.3 | 5.2 | x | 2.4 | 2.7 | x
COC(=O)c1ccc(NC(=O)CSc2nc(=O)n3cccc(C)c3n2)cc1 | 71.7* | -14.5 | -9.2 | x | -1.8 | -6.4 | 52.8*
CCc1ccc(OS(=O)(=O)c2cn(C)c(=O)n(C)c2=O)cc1 | 2.4 | -2.4 | -3.6 | -2.8 | 2.4 | -11.9 | x
CCC(C)NC(=O)c1cc2c(=O)n(CC)c3ccccc3c2s1 (stereo not drawn) | 52.3* | 34.1 | 12.6 | 14.3 | 2.1 | -1.5 | 49.2*
CC[n+]1c(/C=C/N(C)c2ccccc2)n(-c2ccccc2)c2ccc(-c3nc4ccccc4s3)cc21 | 79.8* | 36.6 | 29.4 | 45.8* | -2.6 | 39.2 | 65.2*
Cc1nnc(SC(C)C(=O)NC2CCCCC2C)s1 (stereo not drawn) | -2.5 | 10.0 | -7.5 | x | 3.6 | 12.5 | x
O=C(Cn1ncc2c3ccccc3n(Cc3ccccc3)c2c1=O)NCCCN1CCCC1=O | -6.3 | 0.9 | -1.2 | 9.8 | -1.1 | -3.3 | x
N#Cc1ccc(C(=O)NC(=S)NC2CCCCC2)cc1 | 65.2* | 10.5 | 32.0 | x | -2.1 | -40.4 | 41.0*
CS(=O)(=O)c1ccc2nc(NC(=O)c3ccco3)sc2c1 | 54.2* | 30.7 | 29.0 | 17.6 | -1.7 | 13.4 | 52.2*
SMILES | tim23-1 inh | tim10-1 inh | TIM10 inh | NALP1 inh | V-ATPase pH | NLRP3 yeast inh | tim23-1 conf
CCOc1ccccc1/C=C(\C#N)C(=O)NC1CC1 | 54.9* | 27.9 | 38.6 | x | 3.1 | -0.5 | 51.7*
Cc1cccc(C(=O)Oc2cccc3c(O)cccc23)c1 | 69.4* | -0.4 | 20.5 | 11.7 | 2.8 | 18.5 | 51.5*
O=C(/C=C/c1ccco1)NC(=S)Nc1ccccc1 | 53.8* | 21.3 | 5.2 | 23.5 | -3.1 | 17.8 | 28.8
Cc1ccc(CN2C(=O)C(=O)c3cc(C)ccc32)cc1 | 78.5* | 15.5 | 25.3 | x | -1.1 | 26.2 | 84.0*
COc1ccc2nc(NC(=O)c3ccccc3C(=O)O)sc2c1 | 9.6 | 4.8 | -23.5 | 18.3 | -1.4 | 16.6 | x
O=C(CSc1nnc(NC(=O)c2cccc(Cl)c2)s1)NCC1CCCO1 (stereo not drawn) | 12.2 | 14.3 | 8.7 | -3.0 | -2.4 | 1.9 | x
Cc1cc(C)cc(C(=O)OCC(=O)NC2CCCC2)c1 | 5.0 | 8.7 | 0.7 | 1.0 | -0.1 | 20.3 | x
O=C(N/N=C/c1coc2ccc(Cl)cc2c1=O)c1cc(O)cc(O)c1 | 71.6* | 16.0 | 7.5 | -7.8 | 8.8 | 11.5 | 70.2*
COc1ccccc1C1CC(=O)Oc2cc(C)c(Cl)c(C)c21 (stereo not drawn) | 52.2* | 30.5 | 11.0 | x | 0.4 | x | 40.8*
COc1ccc(C2CC(=O)Oc3cc(C)c(Cl)c(C)c32)cc1 (stereo not drawn) | 50.9* | 30.1 | 7.5 | x | -1.5 | x | 37.3
O=C(CSc1nnc(NC(=O)C2CCC2)s1)Nc1ccccc1Br | 0.3 | -3.4 | 2.3 | -4.0 | -1.1 | 18.5 | x
OC(CNc1ccccc1)Cn1ccc2ccccc21 (stereo not drawn) | 14.6 | 19.7 | 11.8 | 12.0 | -1.0 | 3.7 | x
COc1ccc(C2CC(c3ccc(Br)cc3)=NN2C(=O)CCC(=O)O)cc1OC (stereo not drawn) | 95.6* | 0.8 | -0.5 | 8.6 | 0.6 | 14.0 | 15.3
C=CCn1cccc(C(=O)Nc2ccc(OC)cc2)c1=O | 95.5* | 4.8 | 5.7 | 10.7 | -0.6 | 19.6 | 19.2
CC1(C)CC(=O)C(N=Nc2cccc([N+](=O)[O-])c2)=C(O)C1 | 88.2* | 25.3 | 19.8 | 23.7 | -0.5 | 2.8 | 92.5*
COc1ccc(CSc2nc(C)[nH]c2[N+](=O)[O-])cc1[N+](=O)[O-] | -7.3 | -1.5 | -11.1 | x | 9.8 | 17.9 | x
Cc1c(C(=O)N2CCCCC2C)sc2ncnc(N3CCc4ccccc4C3)c12 (stereo not drawn) | 3.3 | 23.1 | 25.3 | 10.4 | x | 11.8 | x
CCOC(=O)C1CC(CN2C(=O)c3ccccc3C2=O)OC1=O (stereo not drawn) | x | x | x | x | 3.8 | x | x
COc1ccc(C(=O)N/N=C\C(C)=C\c2ccccc2)cc1OC | 27.7 | 8.3 | 19.7 | x | 1.1 | -1.6 | x
Cc1cc(Oc2ccc(=O)n(C)n2)nc(SCCOc2ccccc2)n1 | -4.0 | 13.5 | 6.7 | 3.6 | 1.4 | 20.5 | x
CCCCS/C(N)=N/N=C/c1ccccc1O | 58.1* | 37.4 | 24.3 | 9.0 | -3.6 | 31.0 | 65.6*
